Laboratory results reported in PubChem BioAssay (EPA / NIEHS).
Records with an inconclusive call do not appear. Calls of active or inactive are those of the source. How the source made its calls, unless noted: active means hit-call score of the fitted dose curve at least 0.9, where 1 is the maximum; inactive means score below 0.9.

Legend:
[1] = ATG_TAL_CIS: Attagene CIS-FACTORIAL HepG2 Assay for human TAL Basal Promoter (AID 2282966); details: HepG2 Attagene cis-factorial TAL promoter reporter; actives raise or lower the signal;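 further: background control endpoint measuring basal TAL promoter reporter mRNA not a specific factor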
Procedure, shortened: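 After 24 hours of chemical exposure, transfected HepG2 cells yielded RNA that was converted to 6-FAM-labelled, HpaI-digested reporter fragments for capillary electrophoresis. Values derive from bidirectional fitting against DMSO controls.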

[2] = ATG_TGFb_CIS: Attagene CIS-FACTORIAL HepG2 Assay for human Transforming Growth Factor (TGF) (AID 2282967); details: HepG2 Attagene CIS TGFb reporter, mRNA transcription; actives raise or lower the signal
Procedure, shortened: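 Multiplexed cis-reporter HepG2 system, 24 h treatment; mRNA induction read by fluorescence after RT-PCR and CE; DMSO negative control, bidirectional curve fitting.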

[3] = ATG_VDRE_CIS: Attagene CIS-FACTORIAL HepG2 Assay for human Vitamin D Receptor Element (VDRE) (AID 2282968); details: HepG2 VDRE cis-reporter transcription, actives raise or lower the signal
Procedure, shortened: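 Compounds were applied for 24 h to HepG2 cells transfected with promoter-regulated reporter units. Total RNA was reverse-transcribed, and reporter amplicons were fluorescently labelled and sized by capillary electrophoresis.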

[4] = molecular target: X-box-binding protein 1 (Homo sapiens) (UniProt P17861); assay: ATG_Xbp1_CIS: Attagene CIS-FACTORIAL HepG2 Assay for human X-box Binding Protein 1 (XBP1) (AID 2282972); details: HepG2 XBP1 cis-element reporter, Attagene multiplex; actives raise or lower the signal
Procedure, shortened: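 Human hepatoma HepG2, cis-element reporter system, 24 h treatment; mRNA quantified by RT-PCR/CE fluorescence; fit relative to DMSO.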

[5] = molecular target: Glucocorticoid receptor (Homo sapiens) (UniProt P04150); assay: ATG_GR_TRANS: Attagene TRANS-FACTORIAL HepG2 Assay for human Glucocorticoid Receptor (GR) (AID 2282978; active means hit-call score of the fitted dose curve at least 0.9, where 1 is the maximum;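 further: activators score as hits since higher reporter transcript over DMSO is fitted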); details: HepG2 Attagene TRANS GR reporter, mRNA transcription
Procedure, shortened: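 Multiplexed TRANS reporter system, HepG2; 24 h exposure; RNA → oligo(dT) RT → reporter-specific PCR → 6-FAM primer extension → HpaI cut → CE fluorescence. Gain-of-signal vs DMSO.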

[6] = molecular target: Bile acid receptor (Homo sapiens) (UniProt Q96RI1); assay: ATG_FXR_TRANS: Attagene TRANS-FACTORIAL HepG2 Assay for Farnesoid X Receptor (FXR) (AID 2282979; active means hit-call score of the fitted dose curve at least 0.9, where 1 is the maximum;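 further: hits raise reporter mRNA above DMSO so AC50 marks FXR activation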); details: HepG2 Attagene TRANS FXR-GAL4 reporter transcription
Procedure, shortened: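 Transient transfection of HepG2 with multiplexed GAL4-UAS reporter units; exogenous FXR-GAL4 chimera. Dose 24 h → TriZol RNA → oligo(dT) RT → PCR, 6-FAM primer extension, HpaI cut → CE. Gain vs DMSO.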

[7] = molecular target: Oxysterols receptor LXR-beta (Homo sapiens) (UniProt P55055); assay: ATG_LXRb_TRANS: Attagene TRANS-FACTORIAL HepG2 Assay for human Liver X Receptor beta (LXRb) (AID 2282981; active means hit-call score of the fitted dose curve at least 0.9, where 1 is the maximum); details: HepG2 Attagene TRANS GAL4-LXRb reporter, mRNA
Procedure, shortened: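 Multiplexed reporter assay, HepG2, 24 h dosing. Fluorescence of labelled RT-PCR products after capillary electrophoresis gives transcript level; positive fitting direction relative to DMSO.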

[8] = molecular target: Hepatocyte nuclear factor 4-alpha (Homo sapiens) (UniProt P41235); assay: ATG_HNF4a_TRANS: Attagene TRANS-FACTORIAL HepG2 Assay for human Hepatocyte Nuclear Factor 4 alpha (HNF4a) (AID 2282982; active means hit-call score of the fitted dose curve at least 0.9, where 1 is the maximum); details: HepG2 HNF4a transactivation reporter, mRNA readout
Procedure, shortened: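 Endpoint reflects transcriptional activation of a GAL4-UAS reporter by an HNF4a-GAL4 chimera in transfected HepG2 cells, 24 h post-dosing. Fluorescence from RT-PCR products separated by capillary electrophoresis; DMSO baseline.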

[9] = ATG_M_06_TRANS: Attagene TRANS-FACTORIAL HepG2 Assay for M06 Transcription Factor (Internal Marker) (AID 2282983; active means hit-call score of the fitted dose curve at least 0.9, where 1 is the maximum); details: HepG2 Attagene TRANS M06 internal marker reporter
Procedure, shortened: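 Background control endpoint: reporter mRNA from transiently transfected HepG2 after 24 h dosing, detected by RT-PCR with capillary electrophoresis fluorescence. Analysed for gain versus DMSO.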

[10] = molecular target: Transcriptional activator Myb (Homo sapiens) (UniProt P10242); assay: ATG_Myb_CIS: Attagene CIS-FACTORIAL HepG2 Assay for human Myeloblastosis (Myb) Proto-Oncogene Transcription Factor (AID 2282986); details: HepG2 Attagene CIS-FACTORIAL Myb reporter transcription; actives raise or lower the signal
Procedure, shortened: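 Endogenous transcription factor activity at a Myb-responsive cis element is reported in human liver HepG2 cells after 24 h chemical treatment. Reporter mRNA is detected by RT-PCR and capillary electrophoresis fluorescence, with DMSO as baseline.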

[11] = molecular target: Nuclear respiratory factor 1 (Homo sapiens) (UniProt Q16656); assay: ATG_NRF1_CIS: Attagene CIS-FACTORIAL HepG2 Assay for human Nuclear Respiratory Factor 1 (NRF1) Orphan Gene (AID 2282987); details: HepG2 NRF1 cis-element reporter, Attagene multiplex; actives raise or lower the signal
Procedure, shortened: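 Human hepatoma HepG2 cells carrying transfected promoter-regulated reporter units were incubated with test chemicals for 24 h. Reporter transcripts were measured by RT-PCR plus capillary electrophoresis, and endpoints derived by bidirectional fitting with DMSO as baseline.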

[12] = ATG_GAL4_TRANS: Attagene TRANS-FACTORIAL HepG2 Assay for GAL4 (Internal Marker) (AID 2282976; active means hit-call score of the fitted dose curve at least 0.9, where 1 is the maximum); details: HepG2 Attagene TRANS GAL4 internal marker reporter
Procedure, shortened: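 First, HepG2 cells were transfected with reporter units under GAL4-UAS control. Next, they were treated with chemical for 24 h. Finally, RNA was reverse-transcribed, PCR-amplified, FAM-labelled and resolved by capillary electrophoresis, with induction scored against DMSO.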

[13] = molecular target: Estrogen-related receptor gamma (Homo sapiens) (UniProt P62508); assay: ATG_ERRg_TRANS: Attagene TRANS-FACTORIAL HepG2 Assay for human Estrogen-Related Receptor gamma (ERRg) (AID 2282977; active means hit-call score of the fitted dose curve at least 0.9, where 1 is the maximum;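 further: hits increase reporter signal over DMSO so potencies reflect activators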); details: HepG2 Attagene TRANS reporter, ERRg transactivation
Procedure, shortened: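 Induction of reporter transcripts through a chimeric NR-Gal4 protein is quantified in transfected human HepG2 liver cells after 24 h chemical exposure, using RT-PCR with capillary electrophoresis detection and DMSO as baseline.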

[14] = molecular target: Oxysterols receptor LXR-alpha (Homo sapiens) (UniProt Q13133); assay: ATG_LXRa_TRANS: Attagene TRANS-FACTORIAL HepG2 Assay for human Liver X Receptor alpha (LXRa) (AID 2282980; active means hit-call score of the fitted dose curve at least 0.9, where 1 is the maximum); details: HepG2 Attagene TRANS reporter, LXRa transactivation
Procedure, shortened: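 Transfect HepG2 with GAL4-UAS multiplex reporter constructs (TRANS format, chimeric receptor-GAL4); treat 24 h; extract RNA, reverse-transcribe, PCR-amplify, FAM-label, HpaI-digest; resolve fragments by capillary electrophoresis. Upward response vs DMSO.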

[15] = ATG_M_32_TRANS: Attagene TRANS-FACTORIAL HepG2 Assay for M32 Transcription Factor (Internal Marker) (AID 2282984; active means hit-call score of the fitted dose curve at least 0.9, where 1 is the maximum;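 further: transcript level of a background control reporter unit measured by RT-PCR and capillary electrophoresis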); details: HepG2 Attagene TRANS M32 internal marker reporter
Procedure, shortened: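 Internal-marker readout from a multiplexed transcription reporter panel. HepG2 cells were transfected with GAL4-UAS reporter units, treated 24 hours, and reporter transcript levels determined by fluorescence after RT-PCR and capillary separation.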

[16] = molecular target: Nuclear receptor subfamily 4 group A member 2 (Homo sapiens) (UniProt P43354); assay: ATG_NURR1_TRANS: Attagene TRANS-FACTORIAL HepG2 Assay for human Nuclear Receptor Related Protein 1 (NURR1) (AID 2282985; active means hit-call score of the fitted dose curve at least 0.9, where 1 is the maximum); details: HepG2 Attagene TRANS reporter, mRNA readout
Procedure, shortened: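 Endpoint: reporter mRNA increase relative to DMSO. HepG2 cells transfected with reporter units, treated 24 h; RNA processed by RT-PCR, labelling, HpaI digestion and capillary electrophoresis.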

[17] = ATG_M_19_TRANS: Attagene TRANS-FACTORIAL HepG2 Assay for M19 Transcription Factor (Internal Marker) (AID 2282974; active means hit-call score of the fitted dose curve at least 0.9, where 1 is the maximum); details: HepG2 Attagene TRANS-FACTORIAL M19 internal marker reporter
Procedure, shortened: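 After transfection of HepG2 with GAL4-UAS-driven reporter constructs, cells are dosed for 24 h. Total RNA is reverse-transcribed, reporter sequences PCR-amplified and labelled, then HpaI-digested and sized by capillary electrophoresis.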

Measured: AC50

Sequence of Hepatocyte nuclear factor 4-alpha (Homo sapiens) (P41235 whole entry, looked up, the tested form may be a part): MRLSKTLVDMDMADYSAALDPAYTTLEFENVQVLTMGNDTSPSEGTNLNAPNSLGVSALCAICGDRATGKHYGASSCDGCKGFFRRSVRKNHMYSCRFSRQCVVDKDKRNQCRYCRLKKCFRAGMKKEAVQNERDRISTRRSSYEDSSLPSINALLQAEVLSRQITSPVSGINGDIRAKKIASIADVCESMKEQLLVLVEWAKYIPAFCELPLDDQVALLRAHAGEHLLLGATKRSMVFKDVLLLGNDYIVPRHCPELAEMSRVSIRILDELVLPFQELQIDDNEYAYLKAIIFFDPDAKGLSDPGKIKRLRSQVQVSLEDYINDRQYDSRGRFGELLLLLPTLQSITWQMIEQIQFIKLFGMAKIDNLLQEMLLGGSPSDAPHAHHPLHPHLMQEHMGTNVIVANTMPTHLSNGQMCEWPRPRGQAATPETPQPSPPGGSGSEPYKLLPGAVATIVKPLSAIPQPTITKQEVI
Sequence of Transcriptional activator Myb (Homo sapiens) (P10242 whole entry, looked up): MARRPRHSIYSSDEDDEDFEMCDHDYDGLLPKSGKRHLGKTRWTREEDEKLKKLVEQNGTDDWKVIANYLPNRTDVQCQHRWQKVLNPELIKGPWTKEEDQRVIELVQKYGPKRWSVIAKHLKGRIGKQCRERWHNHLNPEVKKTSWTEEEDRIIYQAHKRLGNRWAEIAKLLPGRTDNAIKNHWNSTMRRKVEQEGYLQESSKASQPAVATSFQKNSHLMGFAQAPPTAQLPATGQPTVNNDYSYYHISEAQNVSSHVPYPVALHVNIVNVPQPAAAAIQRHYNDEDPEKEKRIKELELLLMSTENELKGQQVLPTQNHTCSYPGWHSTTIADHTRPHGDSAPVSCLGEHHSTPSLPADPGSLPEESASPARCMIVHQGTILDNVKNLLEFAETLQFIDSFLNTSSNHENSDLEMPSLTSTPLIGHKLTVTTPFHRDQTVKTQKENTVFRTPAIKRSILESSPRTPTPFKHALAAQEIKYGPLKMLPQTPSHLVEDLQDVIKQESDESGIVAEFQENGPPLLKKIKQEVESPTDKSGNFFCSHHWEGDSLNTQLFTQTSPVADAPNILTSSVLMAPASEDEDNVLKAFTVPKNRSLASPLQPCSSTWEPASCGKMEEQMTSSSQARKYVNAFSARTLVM
Sequence of Oxysterols receptor LXR-beta (Homo sapiens) (P55055 whole entry, looked up, the tested form may be a part): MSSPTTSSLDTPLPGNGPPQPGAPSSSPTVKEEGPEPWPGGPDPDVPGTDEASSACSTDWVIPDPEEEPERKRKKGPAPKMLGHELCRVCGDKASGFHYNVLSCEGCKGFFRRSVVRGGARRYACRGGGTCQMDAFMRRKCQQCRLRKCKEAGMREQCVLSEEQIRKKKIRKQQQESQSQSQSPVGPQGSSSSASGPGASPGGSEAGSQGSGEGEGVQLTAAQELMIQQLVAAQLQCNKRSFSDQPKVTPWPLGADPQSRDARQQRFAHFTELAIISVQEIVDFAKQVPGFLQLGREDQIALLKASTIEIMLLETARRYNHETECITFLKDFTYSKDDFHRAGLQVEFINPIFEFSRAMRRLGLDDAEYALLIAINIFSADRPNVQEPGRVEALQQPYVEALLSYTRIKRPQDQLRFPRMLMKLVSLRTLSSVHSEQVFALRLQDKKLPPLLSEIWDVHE
Sequence of X-box-binding protein 1 (Homo sapiens) (P17861 whole entry, looked up): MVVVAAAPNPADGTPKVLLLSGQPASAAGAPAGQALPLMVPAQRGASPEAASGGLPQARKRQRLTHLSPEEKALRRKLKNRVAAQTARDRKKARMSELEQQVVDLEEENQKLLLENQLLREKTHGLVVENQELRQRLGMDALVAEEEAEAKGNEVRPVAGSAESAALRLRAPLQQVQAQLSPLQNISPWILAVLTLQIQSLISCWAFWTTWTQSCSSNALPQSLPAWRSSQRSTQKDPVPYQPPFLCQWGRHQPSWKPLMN
Sequence of Nuclear receptor subfamily 4 group A member 2 (Homo sapiens) (P43354 whole entry, looked up): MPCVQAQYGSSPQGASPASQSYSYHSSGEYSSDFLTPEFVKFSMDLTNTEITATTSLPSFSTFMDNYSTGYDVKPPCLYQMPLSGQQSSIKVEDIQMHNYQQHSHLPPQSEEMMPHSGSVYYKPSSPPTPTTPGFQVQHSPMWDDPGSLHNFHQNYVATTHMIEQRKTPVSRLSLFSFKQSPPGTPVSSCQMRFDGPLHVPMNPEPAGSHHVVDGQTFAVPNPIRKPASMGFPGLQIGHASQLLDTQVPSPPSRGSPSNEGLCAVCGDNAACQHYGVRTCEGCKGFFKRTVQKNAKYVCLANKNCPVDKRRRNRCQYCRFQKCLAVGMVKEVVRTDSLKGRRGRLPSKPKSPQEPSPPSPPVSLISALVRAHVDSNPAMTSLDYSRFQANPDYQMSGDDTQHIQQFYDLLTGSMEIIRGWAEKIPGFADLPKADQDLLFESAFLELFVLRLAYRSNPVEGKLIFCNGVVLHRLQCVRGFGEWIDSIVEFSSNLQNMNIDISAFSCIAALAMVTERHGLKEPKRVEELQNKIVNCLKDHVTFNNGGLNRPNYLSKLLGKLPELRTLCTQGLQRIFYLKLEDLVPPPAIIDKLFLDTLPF
Sequence of Bile acid receptor (Homo sapiens) (Q96RI1 whole entry, looked up, the tested form may be a part): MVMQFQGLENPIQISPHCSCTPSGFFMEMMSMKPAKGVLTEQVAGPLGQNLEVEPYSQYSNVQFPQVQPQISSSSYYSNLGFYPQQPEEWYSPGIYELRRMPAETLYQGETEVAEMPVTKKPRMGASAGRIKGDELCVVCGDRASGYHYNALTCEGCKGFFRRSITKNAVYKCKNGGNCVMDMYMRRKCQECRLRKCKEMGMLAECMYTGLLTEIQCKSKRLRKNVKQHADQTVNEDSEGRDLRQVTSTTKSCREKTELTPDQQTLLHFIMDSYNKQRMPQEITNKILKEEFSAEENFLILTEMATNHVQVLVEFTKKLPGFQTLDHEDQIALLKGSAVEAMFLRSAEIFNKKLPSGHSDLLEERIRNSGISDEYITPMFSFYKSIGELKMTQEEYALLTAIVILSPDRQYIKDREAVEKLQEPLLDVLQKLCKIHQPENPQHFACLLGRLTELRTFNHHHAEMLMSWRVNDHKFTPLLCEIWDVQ
Sequence of Nuclear respiratory factor 1 (Homo sapiens) (Q16656 whole entry, looked up): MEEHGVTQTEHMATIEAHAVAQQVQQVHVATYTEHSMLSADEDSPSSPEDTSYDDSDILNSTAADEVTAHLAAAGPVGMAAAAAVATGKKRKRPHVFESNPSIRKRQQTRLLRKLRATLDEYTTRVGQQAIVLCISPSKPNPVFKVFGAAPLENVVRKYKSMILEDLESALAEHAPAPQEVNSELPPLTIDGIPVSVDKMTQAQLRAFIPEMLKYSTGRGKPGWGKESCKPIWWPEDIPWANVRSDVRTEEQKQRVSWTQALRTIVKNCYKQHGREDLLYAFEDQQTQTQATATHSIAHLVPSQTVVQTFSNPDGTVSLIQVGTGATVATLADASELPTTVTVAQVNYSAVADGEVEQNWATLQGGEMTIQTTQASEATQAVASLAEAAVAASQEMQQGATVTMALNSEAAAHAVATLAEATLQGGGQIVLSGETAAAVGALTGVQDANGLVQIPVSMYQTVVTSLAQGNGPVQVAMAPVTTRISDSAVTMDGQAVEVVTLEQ
Sequence of Glucocorticoid receptor (Homo sapiens) (P04150 whole entry, looked up): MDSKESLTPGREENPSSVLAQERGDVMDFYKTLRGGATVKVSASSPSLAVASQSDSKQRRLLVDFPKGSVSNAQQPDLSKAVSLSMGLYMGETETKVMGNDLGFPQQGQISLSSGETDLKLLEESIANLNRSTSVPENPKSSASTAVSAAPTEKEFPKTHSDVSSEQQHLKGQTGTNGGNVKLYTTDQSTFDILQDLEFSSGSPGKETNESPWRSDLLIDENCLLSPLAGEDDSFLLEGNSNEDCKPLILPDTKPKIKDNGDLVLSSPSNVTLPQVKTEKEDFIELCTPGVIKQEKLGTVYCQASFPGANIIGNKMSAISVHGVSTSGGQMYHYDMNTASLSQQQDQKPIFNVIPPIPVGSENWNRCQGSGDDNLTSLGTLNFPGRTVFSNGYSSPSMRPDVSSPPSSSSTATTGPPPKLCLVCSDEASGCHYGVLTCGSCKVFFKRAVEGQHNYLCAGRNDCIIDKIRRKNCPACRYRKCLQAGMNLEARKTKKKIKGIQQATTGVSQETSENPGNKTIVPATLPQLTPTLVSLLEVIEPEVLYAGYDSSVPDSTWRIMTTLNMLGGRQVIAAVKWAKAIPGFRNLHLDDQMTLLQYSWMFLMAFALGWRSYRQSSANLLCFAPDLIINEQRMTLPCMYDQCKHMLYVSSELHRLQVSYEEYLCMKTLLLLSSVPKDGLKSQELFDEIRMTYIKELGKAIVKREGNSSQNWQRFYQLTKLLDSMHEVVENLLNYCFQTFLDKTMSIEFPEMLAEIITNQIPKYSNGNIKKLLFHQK
Sequence of Estrogen-related receptor gamma (Homo sapiens) (P62508 whole entry, looked up, the tested form may be a part): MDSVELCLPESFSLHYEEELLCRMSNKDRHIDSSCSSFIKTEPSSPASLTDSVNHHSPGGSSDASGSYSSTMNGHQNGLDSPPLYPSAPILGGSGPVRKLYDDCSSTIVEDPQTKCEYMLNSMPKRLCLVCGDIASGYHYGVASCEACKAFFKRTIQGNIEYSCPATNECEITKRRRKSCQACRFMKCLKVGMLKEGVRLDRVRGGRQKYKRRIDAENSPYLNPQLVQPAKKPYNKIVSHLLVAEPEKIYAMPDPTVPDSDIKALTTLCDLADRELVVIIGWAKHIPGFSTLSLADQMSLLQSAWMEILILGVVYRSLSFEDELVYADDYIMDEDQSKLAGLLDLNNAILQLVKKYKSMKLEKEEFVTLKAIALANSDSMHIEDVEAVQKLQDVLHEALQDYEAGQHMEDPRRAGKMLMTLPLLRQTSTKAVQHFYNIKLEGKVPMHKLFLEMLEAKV

O=P(O)(O)Oc1ccccc1
not listed: [12] | [13] | [14] | [15] | [16] | [17]
inactive: all other assays above

CC=CC(F)(F)C(F)(F)C(F)(F)F
not listed: [5] | [6] | [17]
inactive: all other assays above

CO[Si](CCC1CCC2OC2C1)(OC)OC (stereo not drawn)
not listed: [6] | [7] | [8] | [9] | [13] | [14] | [16]
inactive: all other assays above

COCc1c(C(C)C)nc(C(C)C)c(/C=C/[C@@H](O)C[C@@H](O)CC(=O)O)c1-c1ccc(F)cc1
active: [3] 2.34 µM
not listed: [6] | [7] | [13] | [14] | [15]
inactive: all other assays above

OCCCS
not listed: [6] | [7] | [8] | [9] | [13] | [14] | [17]
inactive: all other assays above

O=C1Nc2ccccc2C1(c1ccc(O)cc1)c1ccc(O)cc1
active: [3] 17.8 µM | [4] 48.8 µM | [6] 10.5 µM
inactive: [1] | [2] | [5] | [7] | [9] | [15] | [10] | [11]

C[Si](C)(CCCN)O[Si](C)(C)CCCN
inactive: [1] | [2] | [3] | [4] | [12] | [7] | [9] | [15] | [11]

CCCC(C)CCC(C)=O (stereo not drawn)
inactive: [1] | [2] | [3] | [4] | [12] | [9] | [16] | [10] | [11]

CCC(CC)C(=O)O
not listed: [6] | [7] | [9] | [13] | [14] | [15] | [16]
inactive: all other assays above

O=Cc1ccc(CO)o1
not listed: [5] | [7] | [13] | [14] | [17]
inactive: all other assays above
